For part of these data: Measured potencies and affinities stand elsewhere. Activity calls are given as the source filed them. Unless noted, how the calls were made is not given here.
Key:
[1] = antimalarial activity against Dd2 strain (AID 2302;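 active means growth inhibition above 50% at the single 2 µM test dose, taken to imply half-maximal potency below 2 µM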;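 further: 0% = DMSO untreated growth and 100% = chloroquine plus artemisinin killed control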); details: P. falciparum Dd2 in RBCs, LDH growth readout, 72 h; at 2 µM; stronger effect = higher value
[2] = human hepatoma cell viability loss – ATP luminescence, cytotoxicity control for P. falciparum antimalarial project, primary screen (AID 2303;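 active means inhibition above 50%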;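 further: 0% = DMSO wells and 100% = digitonin-killed cells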); details: HepG2 viability, 24-48 h, at 10 µM, stronger effect = higher value
[3] = molecular target: L-lactate dehydrogenase (Plasmodium falciparum (isolate CDC / Honduras)) (UniProt Q27743); assay: PfLDH activity inhibition – cell lysate, 3D7 strain, counter-screen for P. falciparum growth inhibition project (AID 2304);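 further: 0% = vehicle and 100% = reference inhibitor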; details: P. falciparum 3D7 crude extract, LDH APAD/NBT absorbance; at 2 µM; stronger effect = higher value
L-lactate dehydrogenase (Plasmodium falciparum (isolate CDC / Honduras)), sequence (Q27743 whole entry, looked up): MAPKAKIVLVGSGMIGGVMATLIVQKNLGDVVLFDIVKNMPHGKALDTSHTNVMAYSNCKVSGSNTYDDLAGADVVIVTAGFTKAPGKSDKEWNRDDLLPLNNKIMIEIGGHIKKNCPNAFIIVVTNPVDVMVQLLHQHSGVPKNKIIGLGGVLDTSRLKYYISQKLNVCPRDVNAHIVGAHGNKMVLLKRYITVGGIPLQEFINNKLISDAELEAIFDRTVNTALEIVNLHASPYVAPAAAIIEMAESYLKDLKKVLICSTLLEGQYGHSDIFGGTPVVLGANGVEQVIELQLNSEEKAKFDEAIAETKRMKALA

[4] = inhibition of 3D7 malaria parasite growth – strain 3D7 (AID 2306);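 further: 0% = DMSO wells and 100% = chloroquine plus artemisinin control wells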; details: P. falciparum 3D7 erythrocytic growth, LDH absorbance, 72 h; at 2 µM; stronger effect = higher value
[5] = molecular target: Calcium-dependent protein kinase 1 (Plasmodium falciparum (isolate 3D7)) (UniProt P62344); assay: PfCDPK1 kinase inhibitors, biochemical, TCAMS library (AID 1159585; cut-off not given, nearly all actives have IC50 up to about 0.98 µM;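 further: inhibitors leave more ATP so luminescence rises with inhibition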); details: recombinant PfCDPK1, Kinase-Glo ATP depletion luminescence
Calcium-dependent protein kinase 1 (Plasmodium falciparum (isolate 3D7)), sequence (P62344 whole entry, looked up): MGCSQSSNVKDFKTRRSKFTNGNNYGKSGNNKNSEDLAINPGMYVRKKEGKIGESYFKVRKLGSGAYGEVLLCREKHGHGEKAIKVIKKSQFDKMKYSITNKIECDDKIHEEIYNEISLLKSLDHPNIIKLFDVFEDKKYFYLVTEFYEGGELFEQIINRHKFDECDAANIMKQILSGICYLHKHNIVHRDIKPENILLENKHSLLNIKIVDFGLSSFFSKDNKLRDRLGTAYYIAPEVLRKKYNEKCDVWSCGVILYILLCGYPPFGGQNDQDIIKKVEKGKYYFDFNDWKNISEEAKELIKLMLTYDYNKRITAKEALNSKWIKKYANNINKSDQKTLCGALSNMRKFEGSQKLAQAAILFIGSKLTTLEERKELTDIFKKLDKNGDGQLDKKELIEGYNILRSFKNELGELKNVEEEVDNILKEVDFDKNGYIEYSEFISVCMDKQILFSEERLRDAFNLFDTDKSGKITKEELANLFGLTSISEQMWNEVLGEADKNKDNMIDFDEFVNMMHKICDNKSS

[6] = molecular target: Plasmodium falciparum protein kinase 6 (PK6, PF3D7_1337100) (UniProt Q8IDW1); assay: PfPK6 kinase inhibitors, biochemical, TCAMS library (AID 1159586); details: recombinant PfPK6, Kinase-Glo ATP depletion luminescence
Plasmodium falciparum protein kinase 6 (PK6, PF3D7_1337100), sequence (Q8IDW1 1-305): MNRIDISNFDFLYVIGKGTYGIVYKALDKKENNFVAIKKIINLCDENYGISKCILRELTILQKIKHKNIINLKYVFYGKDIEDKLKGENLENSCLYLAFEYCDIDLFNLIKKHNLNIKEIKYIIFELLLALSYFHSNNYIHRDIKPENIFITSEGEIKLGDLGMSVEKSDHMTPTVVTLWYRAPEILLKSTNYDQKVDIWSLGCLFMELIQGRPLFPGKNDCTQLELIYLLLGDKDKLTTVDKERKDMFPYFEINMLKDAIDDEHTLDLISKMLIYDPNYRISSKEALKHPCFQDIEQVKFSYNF

[7] = molecular target: Protein kinase 7 (PK7), Plasmodium falciparum 3D7 (PF3D7_0213400) (UniProt Q7YTF7); assay: inhibition of Plasmodium PK7 catalytic activity – biochemical, TCAMS antimalarial set, Kinase-Glo luminescence (AID 1159587); details: recombinant PfPK7, Kinase-Glo ATP depletion luminescence
Protein kinase 7 (PK7), Plasmodium falciparum 3D7 (PF3D7_0213400), sequence (Q7YTF7 1-343): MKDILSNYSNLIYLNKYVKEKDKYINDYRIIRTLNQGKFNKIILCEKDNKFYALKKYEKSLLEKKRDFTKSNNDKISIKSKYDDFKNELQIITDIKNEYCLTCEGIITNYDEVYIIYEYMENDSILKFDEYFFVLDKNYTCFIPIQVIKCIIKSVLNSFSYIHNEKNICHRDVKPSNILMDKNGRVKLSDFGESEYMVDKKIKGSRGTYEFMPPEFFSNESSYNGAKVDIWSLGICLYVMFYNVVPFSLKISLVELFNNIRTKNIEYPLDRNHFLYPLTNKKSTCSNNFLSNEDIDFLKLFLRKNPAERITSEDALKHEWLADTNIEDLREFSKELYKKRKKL

[8] = molecular target: Calcium-dependent protein kinase 4 (Plasmodium falciparum (isolate 3D7)) (UniProt Q8IBS5); assay: PfCDPK4 kinase inhibitors, biochemical, TCAMS library (AID 1159588; cut-off not given, nearly all actives have IC50 up to about 0.91 µM); details: recombinant PfCDPK4, Kinase-Glo ATP depletion luminescence
Calcium-dependent protein kinase 4 (Plasmodium falciparum (isolate 3D7)), sequence (Q8IBS5 whole entry, looked up): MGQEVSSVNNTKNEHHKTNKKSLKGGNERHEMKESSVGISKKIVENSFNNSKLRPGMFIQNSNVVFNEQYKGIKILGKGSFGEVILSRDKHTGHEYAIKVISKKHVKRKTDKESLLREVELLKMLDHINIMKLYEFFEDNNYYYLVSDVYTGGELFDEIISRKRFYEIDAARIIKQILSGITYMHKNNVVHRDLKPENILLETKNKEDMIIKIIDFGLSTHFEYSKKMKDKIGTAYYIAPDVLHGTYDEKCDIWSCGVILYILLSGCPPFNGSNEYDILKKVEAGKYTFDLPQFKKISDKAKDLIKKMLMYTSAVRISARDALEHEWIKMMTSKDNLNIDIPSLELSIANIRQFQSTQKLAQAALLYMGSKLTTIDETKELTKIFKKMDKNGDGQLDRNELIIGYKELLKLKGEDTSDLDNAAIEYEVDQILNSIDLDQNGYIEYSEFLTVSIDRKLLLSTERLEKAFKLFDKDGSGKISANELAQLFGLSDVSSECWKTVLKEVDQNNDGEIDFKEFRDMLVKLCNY

CCCc1c(C(=O)Nc2ccc3c(c2)CCN(C2CCC2)CC3)cnn1-c1ccc(Cl)cc1
inactive: growth inhibition [1] 12% | inhibition [3] 2% | outcome [5] | outcome [6] | outcome [7] | outcome [8]
active: inhibition [2] 64% | growth inhibition [4] 92%

CCc1ccc(C2CCN(CCCCNC(=O)c3ccc(NC(=O)c4ccc(Cl)cc4)cc3)CC2)cc1
inactive: inhibition [2] 15% | inhibition [3] -3% | outcome [5] | outcome [6] | outcome [7] | outcome [8]
active: growth inhibition [1] 63% | growth inhibition [4] 100%

O=C(/C=C/c1ccc(Cl)c(Cl)c1)NCCCCCN1CCC(CCNC(=O)/C=C/c2cc(C(F)(F)F)ccc2F)CC1
active: growth inhibition [4] 98%
inactive: growth inhibition [1] 46% | inhibition [2] 25% | inhibition [3] -5% | outcome [5] | outcome [6] | outcome [7] | outcome [8]

CN1CCN(c2cc3c(cc2Cl)CCN3C(=O)Cc2ccc(NC(=O)Nc3cccc4ccccc34)cc2)CC1
inactive: growth inhibition [1] 18% | inhibition [2] 12% | inhibition [3] -11% | outcome [5] | outcome [6] | outcome [7] | outcome [8]
active: growth inhibition [4] 92%

Cc1cc(C)cc(OCC(O)CN(Cc2cc(Cl)cc(Cl)c2)C(=O)Nc2ccc([N+](=O)[O-])cc2)c1 (centres undefined)
inactive: growth inhibition [1] 38% | inhibition [2] -3% | inhibition [3] 4% | outcome [5] | outcome [6] | outcome [7] | outcome [8]
active: growth inhibition [4] 95%

Cc1cc(NCCCCCCCCNc2cc(C)nc3ccccc23)c2ccccc2n1
active: inhibition [2] 59% | growth inhibition [4] 101%
inactive: growth inhibition [1] -1% | inhibition [3] -1% | outcome [5] | outcome [6] | outcome [7] | outcome [8]

COc1cccc2c(C)cc(NCc3ccc(Cl)cc3)nc12
inactive: growth inhibition [1] 5% | inhibition [2] 7% | inhibition [3] 5% | outcome [5] | outcome [6] | outcome [7] | outcome [8]
active: growth inhibition [4] 97%

Oc1cccc(-c2nc3ccc(C4=N[C@@H]5CCCC[C@H]5N4)cc3[nH]2)c1
active: growth inhibition [1] 99% | growth inhibition [4] 94%
inactive: inhibition [2] 3% | inhibition [3] 2% | outcome [5] | outcome [6] | outcome [7] | outcome [8]

CCOc1ccc(C(=O)Nc2cc(Br)c3c(c2)CNCC3)cc1C#N
inactive: growth inhibition [1] 32% | inhibition [2] 17% | inhibition [3] -6% | outcome [5] | outcome [6] | outcome [7] | outcome [8]
active: growth inhibition [4] 97%

CN1CCN(c2ccc(Cl)cc2NC(=O)C2COc3ccccc3O2)CC1 (centres undefined)
active: growth inhibition [4] 99%
inactive: growth inhibition [1] 44% | inhibition [2] 2% | inhibition [3] 2% | outcome [5] | outcome [6] | outcome [7] | outcome [8]

Cc1cc(C(=O)NC2CCN(Cc3ccccc3)CC2)ccc1-c1nc2ccc(C(F)(F)F)cc2[nH]1
active: growth inhibition [4] 95%
inactive: growth inhibition [1] 2% | inhibition [2] 19% | inhibition [3] -1% | outcome [5] | outcome [6] | outcome [7] | outcome [8]

Cc1ccc(NC(=O)c2ccc(CN3CCCN(Cc4cccc(C#N)c4)CC3)cc2)cc1F
inactive: growth inhibition [1] 19% | inhibition [2] 49% | inhibition [3] -3% | outcome [5] | outcome [6] | outcome [7] | outcome [8]
active: growth inhibition [4] 98%

OCC1CCN(Cc2cccc(-c3ccc(-c4nc5ccc(C(F)(F)F)cc5[nH]4)cc3)c2)CC1
inactive: inhibition [2] 25% | inhibition [3] -3% | outcome [5] | outcome [6] | outcome [7] | outcome [8]
active: growth inhibition [1] 95% | growth inhibition [4] 101%

CCN1CCCC1CNC(=O)c1cc2c(-c3ccc(Cl)cc3)nn(C)c2s1 (centres undefined)
active: growth inhibition [4] 96%
inactive: growth inhibition [1] 20% | inhibition [2] 27% | inhibition [3] -9% | outcome [5] | outcome [6] | outcome [7] | outcome [8]

Cc1cccc2[nH]c(-c3cccc(-c4ccc(NC(=O)C(C)(C)c5ccccn5)cc4)c3)nc12
active: growth inhibition [4] 97%
inactive: growth inhibition [1] 4% | inhibition [2] -3% | inhibition [3] -1% | outcome [5] | outcome [6] | outcome [7] | outcome [8]

CC(C)N1CCC(NCc2ccc(-c3ccc(Cl)cc3)cc2)CC1
inactive: growth inhibition [1] 48% | inhibition [3] -3% | outcome [5] | outcome [6] | outcome [7] | outcome [8]
active: inhibition [2] 50% | growth inhibition [4] 99%

Oc1ccc(CN2Cc3ccccc3OC3(CCN(Cc4c[nH]c5cnccc45)CC3)C2)cc1
active: growth inhibition [4] 101%
inactive: growth inhibition [1] 3% | inhibition [2] 17% | inhibition [3] -6% | outcome [5] | outcome [6] | outcome [7] | outcome [8]

CC(C)C[C@@H](/C=N/N1CC(=O)NC1=O)NC(=O)[C@H](CC(C)C)NC(=O)c1ccc(OCCN2CCOCC2)cc1
inactive: inhibition [2] 11% | inhibition [3] 1% | outcome [5] | outcome [6] | outcome [7] | outcome [8]
active: growth inhibition [1] 79% | growth inhibition [4] 94%

Source: PubChem BioAssay
